Outcome data for 40 compounds are collected here from PubChem BioAssay (EPA / NIEHS).

Calls of active or inactive are those of the source. How the source made its calls: active means hit-call score of the fitted dose curve at least 0.9, where 1 is the maximum; inactive means score below 0.9.

This experiment in a line: ATG_M_61_CIS: Attagene CIS-FACTORIAL HepG2 Assay for M61 Transcription Factor (Internal Marker) (AID 2282937). The settings on record: HepG2 Attagene CIS-FACTORIAL M61 internal marker reporter; actives raise or lower the signal. As to the method:
ATG_CIS is a cell-based, multiplexed-readout assay that uses HepG2, a human liver cell line, with measurements taken at 24 hours after chemical dosing in a 24-well plate.ATG_M_61_CIS is one of 52 assay component(s) measured or calculated from the ATG_CIS assay. It is designed to make measurements of mRNA induction, a form of inducible reporter, as detected with fluorescence intensity signals by Reverse transcription polymerase chain reaction (RT-PCR) and Capillary electrophoresis technology.Data from the assay component ATG_M_61_CIS was analyzed into 1 assay endpoint. This assay endpoint, ATG_M_61_CIS, was analyzed with bidirectional fitting relative to DMSO as the negative control and baseline of activity. Using a type of inducible reporter, measures of mRNA for gain or loss-of-signal activity can be used to understand the background control at the transcription factor-level as they relate to the gene . Furthermore, this assay endpoint can be referred to as a secondary readout, because this assay has produced multiple assay endpoints where this one serves a background control function. To generalize the intended target to other relatable targets, this assay endpoint is annotated to the background measurement intended target family, where the subfamily is internal marker.
Human liver HepG2 cells are transiently transfected with multiple reporter transcription units (MRTUs) in 6-well plates using FuGene 6 reagent (Roche; 3 ml FuGene/1 mg DNA). The MRTU constructs are regulated by a cis-regulating element (promoter). […] A major difference between the CIS and TRANS system is that in CIS activities of endogenous TFs are measured, whereas the TRANS assay evaluates changes in activities of exogenous, chimeric NR-Gal4 proteins. […] At the end of 24 hour incubation, total RNA was isolated using TriZol reagent (Invitrogen). The isolated RNA is then reverse-transcribed using oligo(dT) primer and Mo-MLV reverse transcriptase (Invitrogen) with DNAse I (Ambion) treatment for 30 min. The one-tenth of the produced cDNA was amplified by PCR using Taq DNA polymerase (Invitrogen) and two reporter sequence-specific primers. The PCR products were fluorescently labeled by primer extension with 6-arboxyfluorescein (6-FAM) 5'-labeled reporter sequence-specific primer (2 min at 95 C, 20 s at 68 C and 10 min at 72 C) and these products were digested with 5U of HpaI (New England Biolabs) for 2h at 37 C. The fragments were purified using Qiaquick PCR columns (Qiagen), analyzed on an ABI 3130xL genetic analyzer (Applied Biosystems) with peak positions identified by using a set of X-rhodamine (ROX)-labeled MapMarker1000 molecular weight standards (BioVentures). The raw capillary electrophoresis data was processed using Attagraph software (Attagene).
For `O=C(/C=C/C=C/c1ccc2c(c1)OCO2)N1CCCCC1`, the compound was classed as inactive.

As to `Cc1ccc(C2OC[C@@H]3OC(c4ccc(C)cc4)O[C@H]([C@H](O)CO)[C@@H]3O2)cc1` (stereo not given in full), the call was inactive.

Consider `CCCCNc1ccc(NCCCC)c2c1C(=O)c1ccccc1C2=O`, for which the compound was classed as inactive.

Consider `CC(=O)OC1C2(C)CCC(C2)C1(C)C` (stereo not given), for which the result was inactive.

In the case of `COc1ccc([C@@H]2CC(=O)c3c(O)cc(O[C@@H]4O[C@H](CO[C@@H]5O[C@@H](C)[C@H](O)[C@@H](O)[C@H]5O)[C@@H](O)[C@H](O)[C@H]4O)cc3O2)cc1OC`, the call was inactive.

`CCOC(=O)NNc1nncc2ccccc12`: the call was inactive.

As for `CCCCCCCCCCCCCCCC(=O)OCC`, the compound was called inactive.

With `COCc1c(C(C)C)nc(C(C)C)c(/C=C/[C@@H](O)C[C@@H](O)CC(=O)O)c1-c1ccc(F)cc1`, the result was inactive.

As for `C=C1C2CCC(C2)C1(C)C` (stereo not given), the outcome was inactive.

Consider `C=CCCCCCCCCC(=O)OCCCC`, for which the compound was classed as inactive.

With `CCN(CCO)c1cccc(C)c1`, the compound was called inactive.

For the compound `CCCOCCOCCOCCO`, the outcome was inactive.

For the compound `Cc1ccc2c(c1)C(=O)c1ccccc1C2=O`, the result was inactive.

For `CCCCCCCOC(=O)CCC`, the call was inactive.

As to `O=c1cc(-c2ccccc2)oc2ccccc12`, the result was inactive.

In the case of `CCN(CC#N)c1cccc(C)c1`, the result was inactive.

In the case of `O=C(O)CCCC[C@@H]1SC[C@@H]2NC(=O)N[C@@H]21`, the compound was called inactive.

Turning to `O=C(C=Cc1ccccc1)OCc1ccccc1`, the compound was called inactive.

For `Cn1c([N+](=O)[O-])cnc1COC(N)=O`, the result was inactive.

Turning to `Cc1ccc2oc(=O)ccc2c1`, the result was inactive.

As for `CCC(=O)Oc1ccc(/C(CC)=C(\CC)c2ccc(OC(=O)CC)cc2)cc1`, the result was inactive.

Turning to `O=C(O)c1cc(Cl)cc([N+](=O)[O-])c1Cl`, the call was inactive.

Consider `CC(CC=O)CCCC(C)(C)O` (stereo not given), for which the outcome was inactive.

As for `CC1=CC[C@H](C(C)C)C=C1`, the outcome was inactive.

Take `COC(F)(F)C(F)(C(F)(F)F)C(F)(F)F`: the compound was classed as inactive.

Turning to `NC(=O)NNC(N)=O`, the call was inactive.

For the compound `O=C(Nc1cccc(C(F)(F)F)c1)c1cc(Br)cc(Br)c1O`, the result was inactive.

For the compound `NC(CO)(CO)CO`, the compound was called inactive.

With `CCCCCCCC/C=C\CCCCCCCC(=O)O`, the compound was called inactive.

`CC(C)c1ccc2cc(C(C)C)ccc2c1`: the result was inactive.

Consider `Cc1ccc(OC(=O)CC(C)C)cc1`, for which the call was inactive.

As to `CCOc1nc(F)cc2nc(S(=O)(=O)Nc3c(Cl)cccc3C(=O)OC)nn12`, the call was inactive.

Take `CCCCCCCCCCOS(=O)(=O)O`: the result was inactive.

On to `C=C(C)C(=O)OCCO`, for which the compound was classed as inactive.

As for `CCOC(=O)c1ccc(N(C)C)cc1`, the outcome was inactive.

Consider `Oc1ccc(Cl)cc1Cc1cc(Cl)ccc1O`, for which the compound was classed as inactive.

For `Cc1c(C)c([N+](=O)[O-])c(C(C)(C)C)c([N+](=O)[O-])c1C`, the compound was called inactive.

For `N#CCc1ccc(Cl)cc1Cl`, the outcome was inactive.

Turning to `O=C(C(Cl)Cl)N1CCOC12CCCCC2`, the outcome was inactive.

In the case of `CCCCCCCCO[C@@H]1O[C@H](CO)[C@@H](O)[C@H](O)[C@H]1O`, the result was inactive.
